# PubChem BioAssay AID651965 (National Center for Advancing Translational Sciences (NCATS), 2013)
# Screen size: about 340,000 compounds; about 6,400 (1.9%) were called active. Entries that show only a call come without a potency. Not shown: some 4% with an inconclusive outcome. The call rests on the fitted dose curve; in most records, active means well fitted falling curve with a large enough effect; inconclusive means small, poorly fitted or top-dose-only effect; inactive means no such curve, though single readings can be large or run the other way. Only a selection was taken, and actives are over-represented in it overall.
# Target: ATP-dependent Clp protease proteolytic subunit (Bacillus subtilis (strain 168)) (UniProt P80244)
# Experiment: qHTS Assay for Activators of ClpP; further: the source files actives as falling curves though it sought activators and does not explain the sign; nearly all actives have a fitted effect of over 65% in size
# Conditions: purified B. subtilis ClpP, FRET peptide cleavage, 20 min; series mostly up to 57.5 µM
# In short: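 Purified B. subtilis ClpP, 10 microg/mL final in Tris/HCl pH8 with KCl, BSA, glycerol and Tween-20, cleaved an Abz/nitrotyrosine-quenched decapeptide. Fluorescence (ex 320, em 430) was read at 0 and 20 min at room temperature. Delta was normalized to 5.8 microM ADEP and DMSO/no-enzyme controls.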
# Potency means the concentration at half of the fitted maximal effect.
# Chain of ATP-dependent Clp protease proteolytic subunit (Bacillus subtilis (strain 168)) (P80244 whole entry, looked up): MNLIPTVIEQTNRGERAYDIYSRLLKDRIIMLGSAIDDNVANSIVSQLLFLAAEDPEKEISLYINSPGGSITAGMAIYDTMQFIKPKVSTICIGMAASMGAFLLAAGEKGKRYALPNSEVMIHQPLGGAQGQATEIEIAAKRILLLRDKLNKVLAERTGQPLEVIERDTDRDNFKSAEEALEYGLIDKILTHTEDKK
row,SMILES,Potency
1,COc1cccc(C(NC(C)=O)c2nc(-c3cnc4ccccc4c3)cs2)c1 (stereo not drawn),inactive
2,Cc1ccc(-c2nc(SCc3ccc(Br)cc3)n3[nH]c(=O)cc3n2)cc1,inactive
3,COC(=O)c1ccc2nc(-c3ccc(F)cc3)c(Cc3ccc(C)cc3)n2c1,inactive
4,COc1cccc(C(=O)c2cc3ccc(O)cc3oc2=O)c1,inactive
5,CC(O)(c1cccc(F)c1)c1nc(-c2ccc3c(c2)OCO3)cs1 (stereo not drawn),inactive
6,Cc1cc(-c2ccccc2)n2nc(-c3ccccc3)cc2n1,inactive
7,CN(C(=O)CSc1nncc2ccccc12)C1CCCCC1,inactive
8,Cc1cc(OC(C)C(=O)NC2CC(C)(C)NC(C)(C)C2)c2c(C)cc(=O)oc2c1 (stereo not drawn),inactive
9,Cc1nc2ccc(NC(=O)N3CCC(c4ccccc4)C3)cc2nc1C (stereo not drawn),10 µM (active)
10,CC(C)NC(=O)C1(C)CCCCN1Cc1cccc(C(F)(F)F)c1 (stereo not drawn),inactive
11,CCOC(=O)c1ccn(-c2nc(-c3ccco3)cc(C(F)(F)F)n2)n1,inactive
12,CS(=O)(=O)c1ccc(Cl)c(NC(=O)COC(=O)c2ncc(Cl)c(Cl)c2Cl)c1,14.1 µM (active)
13,CC1CN(C(=O)c2cccc(NS(=O)(=O)c3ccc(Br)cc3)c2)CC(C)O1 (stereo not drawn),inactive
14,CCN(CC)CCNC(=O)CCCCCn1c(=O)[nH]c2cc(C(=O)OC)ccc2c1=O,28.2 µM (active)
15,CC1(C(=O)NCc2ccccc2)CSCC(=O)N1CCCn1ccnc1 (stereo not drawn),inactive
16,Cc1ccc([C@@H]2CC(=O)[C@@H]3CN(S(=O)(=O)c4ccc(C)cc4)[C@H](c4ccccc4F)C[C@@H]3N2S(=O)(=O)c2ccc(Cl)cc2)cc1,inactive
17,CC1(C)O[C@H]2CC(=O)OCC23[C@H]2CC[C@@]4(C)[C@H](c5ccoc5)OC(=O)[C@H]5O[C@]54[C@]2(C)C(=O)C[C@@H]13 (stereo partly drawn),inactive
18,CS(=O)(=O)N1CCCCC1c1cc(C(=O)NCc2ccccc2)no1 (stereo not drawn),inactive
19,CCOc1ccccc1NC(=O)Cn1c(=O)n(Cc2ccco2)c(=O)c2sc3ccccc3c21,inactive
20,Cc1cc(=O)oc2cc(NC(=O)C3CC(=O)N(Cc4ccccc4)C3)ccc12 (stereo not drawn),inactive
21,CC1=C(C(=O)Nc2cc(C)ccn2)C(c2cnn(C)c2)C2=C(CC(c3ccccc3)CC2=O)N1 (stereo not drawn),31.6 µM (active)

row,SMILES,Potency
1,N#CCCN(C(=O)Nc1ccc(Cl)c(Cl)c1)C1CCCCC1,inactive
2,C[C@@H]1CN([C@H](C)CO)C(=O)c2cc(-c3ccc(F)cc3)cnc2O[C@H]1CN(C)C(=O)c1ccc(F)cc1,inactive
3,CCNC(=O)C1CCCN(C(=O)c2ccc(OC)cc2OC)CC1 (stereo not drawn),inactive
4,Cc1ccc(-c2nn(-c3ccccc3)cc2CN(Cc2ccccc2)C(=O)CCC(=O)O)o1,22.4 µM (active)
5,CCc1nc2c(OCCOc3ccccc3)cccn2c1N(C=O)Cc1ccc(OC)cc1,inactive
6,N#Cc1c(-c2ccc(F)cc2)nc(-c2ccccc2)[nH]c1=O,inactive
7,COc1ccc(C2Nc3ccccc3C(=O)N2c2ccc(F)cc2)cc1Cn1nnc2ccccc21 (stereo not drawn),inactive
8,Cc1cc(NC(=O)CSCC(=O)NC(C)c2ccccc2)no1 (stereo not drawn),inactive
9,COc1ccc(C=C2CCC3C(CCCC34OCCO4)C2=O)cc1 (stereo not drawn),inactive
10,Cc1ccccc1OCc1ccc(-c2nc(C#N)c(N3CCCCC3)o2)o1,inactive
11,Cc1nn(-c2nc(-c3ccccc3)cc(C(F)(F)F)n2)c(C)c1Cl,inactive
12,COc1ccc(NC(=O)CCCC2CCCCC2)c(OC)c1,inactive
13,CCOC(=O)CSc1nnc(CNC(=O)c2cccs2)n1-c1cc(OC)ccc1OC,inactive
14,COc1ccc(-c2csc(NC(=O)c3ccc(N4C(=O)CCC4=O)cc3)n2)cc1OC,14.1 µM (active)
15,CCCCc1ccc(S(=O)(=O)NC(=O)C2(C)CCN2C(=O)c2ccccc2)cc1 (stereo not drawn),inactive
16,COc1cccc(-c2ccc(C#N)c(SCC(=O)NCCc3ccc(Cl)cc3)n2)c1,35.5 µM (active)
17,O=S1(=O)CCN(Cc2ccccc2)CC1,inactive
18,CC(CN1CCOCC1)OC(=O)c1ccc(C(C)(C)C)cc1 (stereo not drawn),inactive
19,CN(CCc1ccccn1)S(=O)(=O)c1ccc2c3c(cccc13)C(=O)N2,25.1 µM (active)
20,COc1ccc(CNC(=O)c2ccc3c(O)c(S(=O)(=O)c4ccccc4)c(=O)[nH]c3c2)cc1,inactive
21,COC(=O)[C@]12CCCCC=C1N(Cc1ccc3c(c1)OCO3)C(=O)[C@H](CC(=O)N1CCOCC1)C2,inactive

row,SMILES,Potency
1,Cc1ccnc(N2CCC(C(=O)NC3CCCCCC3)CC2)n1,25.1 µM (active)
2,CCC(=O)N(CCc1ccccc1)Cc1cc2cc(C)ccc2[nH]c1=O,inactive
3,CN(C(=O)COC(=O)Cc1ccccc1[N+](=O)[O-])C1CCS(=O)(=O)C1 (stereo not drawn),inactive
4,COc1ccccc1CC(=O)Nc1ccc([N+](=O)[O-])cc1OC,7.08 µM (active)
5,C=C(C)CSc1nc(N)c2c3c(sc2n1)CCC3,12.6 µM (active)
6,O=C(CSc1nc(Nc2ccc(F)c(F)c2)c2ccccc2n1)c1ccc(Cl)cc1,inactive
7,Cc1ccccc1CN1C(=O)CSCC1(C)C(=O)Nc1c(C)cccc1C (stereo not drawn),inactive
8,Cc1ccc(Cc2c(-c3ccc(C)cc3)nc3c4ccccc4ccn23)cc1,inactive
9,C#Cc1cc(N2CCN(C(=O)c3ccoc3)CC2)n2nc(-c3cccc(Cl)c3)cc2n1,inactive
10,Nc1nc2c(Br)ccc(Br)c2cc1C(=O)NCCc1ccccc1,inactive
11,CC1(c2cccc(Br)c2)NC(=O)N(CC(=O)NCCC2=CCCCC2)C1=O (stereo not drawn),inactive
12,C[N+]1(CC(=O)c2cccs2)CCOCC1,inactive
13,O=C(NC1CCCCCC1)C1CCN(C(=O)c2ccc(Cl)cc2)CC1,inactive
14,CC1(C(=O)Nc2ccc3c(c2)OCCO3)CCN1C(=O)Cc1cc(F)ccc1F (stereo not drawn),inactive
15,COc1ccc(-c2csc(Nc3cccc(C)n3)n2)cc1OC,inactive
16,CN(C)c1ccc(/C=N\Nc2ccc([N+](=O)[O-])cc2[N+](=O)[O-])cc1Cl,inactive
17,CCCCCc1c(-c2ccc(OC)c(OC)c2)ncn1CCc1ccccc1OC,inactive
18,Cc1ccc(NC(=O)[C@H](Cc2ccccc2)NC(=O)CC[C@H]2O[C@@H](n3ccc(=O)[nH]c3=O)[C@H](O)[C@@H]2O)cc1C,inactive
19,O=C(Nc1nnc([C@H]2C[C@H](O)[C@@H](CO)O2)s1)c1cccc(Cl)c1,inactive
20,CCOc1ccc(CCN2C(=O)C(=O)N([C@@H](CC(C)C)CN3CCC[C@H]3CN3C(=O)C(=O)NC[C@@H]3Cc3ccccc3)C[C@@H]2CC(C)C)cc1,inactive
21,CCCCC(O)C1=C[N+](=O)CC=C1 (stereo not drawn),inactive

row,SMILES,Potency
1,Cc1nn(Cc2ccccc2)c(C)c1C(=O)NCCCN1CCCC1=O,inactive
2,CCC(C)(C)NC(=O)C(c1cccn1C)N(Cc1ccc(C)cc1)C(=O)Cn1nnc2ccccc21 (stereo not drawn),31.6 µM (active)
3,O=C(Cc1ccccc1)NCc1ccc(F)cc1,inactive
4,CCc1ccc(-c2cc3c(=O)n(CC(=O)NCCCN4CCN(Cc5ccccc5)CC4)nc(C)n3n2)cc1,inactive
5,CNc1cncc(-c2cccc(C(=O)N3CCOCC3)c2)n1,inactive
6,NS(=O)(=O)c1ccc(NC2=CC(c3ccc(F)cc3)N(c3ccc(S(N)(=O)=O)cc3)C2=O)cc1 (stereo not drawn),inactive
7,O=C(CSc1nnc(-c2ccco2)o1)NCC(=O)c1ccccc1,inactive
8,COc1cccc2c1cc1c(=O)n(CC(=O)N3CCN(c4ccccc4)CC3)nc(C)n12,25.1 µM (active)
9,CC(C)(C)C1CCC(NC(=O)c2cnn3c2NC(=C2CC2)C=C3C(F)F)CC1 (stereo not drawn),inactive
10,COc1ccc(C(C)(O)c2nc(-c3ccc(C)c(C)c3)cs2)cc1 (stereo not drawn),inactive
11,CC(C)(C)c1cc(C(=O)NCc2cccnc2)ccn1,inactive
12,O=c1oc2ccc(C#CC3(O)CCCCC3)cc2cc1-n1cc(-c2ccsc2)nn1,31.6 µM (active)
13,CC1Cc2[nH][nH]c(=O)c2C(C2CC2)O1 (stereo not drawn),inactive
14,CCOC(=O)c1c(NC(=O)COc2cc(C)ccc2C(C)C)sc(C)c1C,inactive
15,Cn1c(=NC(=O)c2cnccn2)sc2ccccc21,inactive
16,O=C(O)c1ccc(CSc2nc3cccnc3n2Cc2cccc(F)c2)cc1,31.6 µM (active)
17,CCNC(=O)N1CCN(S(=O)(=O)c2ccc3c(c2)OCCCO3)CC1,inactive
18,CO[C@@H]1CN(C)C(=O)c2cc(NC(=O)Nc3cc(F)ccc3F)ccc2OC[C@H](C)N(C(=O)c2ccccn2)C[C@@H]1C,inactive
19,CNc1cncc(-c2ccc(NS(C)(=O)=O)cc2)n1,inactive
20,COc1ccc(-c2nc(SCC(=O)N3CCOCC3)n[nH]2)cc1,15.8 µM (active)
